# The campaign covered roughly 310,000 compounds. About 18,000 (5.8%) were called active. Inconclusive results (about 22%) are left out. Calls come from the whole dose curve; as a rule, active = well fitted inhibition curve with a large enough effect; inconclusive = small, poorly fitted or top-dose-only effect, or another doubt; inactive = no such curve, though single readings can be large or run the other way. What follows is part of a selection rich in actives, with near analogues and random picks from the rest. Entries that show only a call come without a potency.
# Test: Primary qHTS for delayed death inhibitors of the malarial parasite plastid, 48 hour incubation
# Details: P. falciparum luciferase growth in erythrocytes; series mostly up to 28.7 µM
# How it was run: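 Luciferase-expressing P. falciparum in infected erythrocytes (2% hematocrit, 0.1% parasitemia final) in RPMI 1640/0.5% Albumax were exposed to compound for 48 hours at 37 C, 5% CO2; growth read as luminescence.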
# Potency is the fitted concentration of half-maximal effect.
row,SMILES,Potency
1,CCOc1cc(C2C(C(=O)c3ccco3)=C(O)C(=O)N2Cc2ccccc2)ccc1O (stereo not given),inactive
2,CCOc1cc(C2/C(=C(/O)c3ccc(S(=O)(=O)N4CCCCC4)cc3)C(=O)C(=O)N2CCOC)ccc1O (stereo not given),inactive
3,CN(CC(=O)NCc1ccc2c(c1)OCO2)CC(=O)Nc1ccc(F)c(F)c1F,inactive
4,Cc1sc2ncnc(N3CCC(C(=O)NNC(=O)c4ccc(F)cc4)CC3)c2c1C,11.7 µM (active)
5,CCCCOC(=O)Nc1nnc(CC(=O)NCc2ccccc2)s1,inactive
6,Cc1ccc(/C=N/NC(=O)CNC(=O)COc2ccccc2)o1,inactive
7,O=C(O)c1ccc(NC(=O)c2ccc(COc3ccc(Cl)cc3)o2)cc1,inactive
8,CCC(C)c1ccc(NC(=S)N2CCCC2)cc1 (stereo not given),inactive
9,CN(Cc1ccccc1)C(=O)CCc1ccccc1,inactive
10,CC1CCN(C(=O)Cn2nnnc2CN2CCOCC2)CC1,inactive
11,C[C@H](C(=O)CC(=O)OC(C)(C)C)[C@H](O)c1ccc(C(F)(F)F)cc1,inactive
12,COc1ccc(CNC(=O)c2ccc(Br)s2)cc1OC,inactive
13,O=C(NC1CCc2ccccc21)C12CN(Cc3ccccc3)CC1C(c1cccc([N+](=O)[O-])c1)=NO2 (stereo not given),3.7 µM (active)
14,COc1ccc(NC(=O)CCCC2CCCCC2)c(OC)c1,inactive
15,CCC(=O)N(CCc1ccccc1)Cc1cc2cc(C)ccc2[nH]c1=O,inactive
16,O=C(/C=C/c1ccc(Cl)c([N+](=O)[O-])c1)c1cccnc1,inactive
17,CCOC(=O)c1cc2c(n(-c3ccc(C)cc3)c1=O)CCCC2=O,inactive
18,CC(=O)Nc1ccc(S(=O)(=O)Nc2cc(C)cn(Cc3ccc(C)cc3)c2=O)cc1,inactive
19,CC(=O)Oc1cccc(N2C(=O)C3CC=C(Cl)CC3C2=O)c1 (stereo not given),11.7 µM (active)
20,CCN1C(=NCCc2cccnc2)N[C@@H](c2ccccc2)[C@H](C(=O)OC)[C@H]1C,inactive

row,SMILES,Potency
1,CCSc1nsc(NC(=O)Nc2ccccc2OC)n1,inactive
2,COc1ccc(S(=O)(=O)NNC(=O)Nc2ccc(C)cc2)c(OC)c1,inactive
3,O=C1CCCC2=C1C(c1cccs1)CC(=O)N2c1ccc(F)cc1 (stereo not given),inactive
4,Cc1ccc2nc3n(c(=O)c2c1)CCC3,inactive
5,COc1ccc(S(=O)(=O)N2CCC(C(=O)NCCC(=O)NCc3cccc(OC)c3)CC2)cc1,inactive
6,Cc1cccc(N2CCN(C(=O)c3ccccc3NC(=O)C3CCCCC3C(=O)O)CC2)c1 (stereo not given),inactive
7,Cc1sc(NC(=O)c2ccc3ncsc3c2)c(C(N)=O)c1C,inactive
8,Cn1ccc(=Nc2ccc(NC(=O)c3ccc(N=c4ccn(C)c5ccc([N+](=O)[O-])cc45)cc3)cc2)cc1,0.233 µM (active)
9,CCOc1ccc2nc(N(CCCN(C)C)C(=O)c3ccc(C(=O)c4ccccc4)cc3)sc2c1,10.4 µM (active)
10,CCCc1nc(SCC(=O)N2CCCC2)c2c(=O)n(C)c(=O)n(C)c2n1,inactive
11,O=C(CC1SC(=Nc2ccccc2)N(Cc2ccccn2)C1=O)Nc1cccc(Cl)c1 (stereo not given),6.57 µM (active)
12,O=S(=O)(c1cccc(-c2nnc(SC(F)F)n2-c2ccccc2)c1)N1CCCCC1,11.7 µM (active)
13,CC(C)C[C@H](NC(=O)[C@@H]1O[C@H]1C(=O)O)C(=O)NCCCCN=C(N)N,11.7 µM (active)
14,CCn1c(=N)c(S(=O)(=O)c2ccc(F)cc2)cc2c(=O)n3ccccc3nc21,inactive
15,CCCCCCCCCc1ccc(OCCOCCOCCOCCOCCOCCOCCOCCOCCO)cc1,8.49 µM (active)
16,COCCCN1C(=O)c2ccc(C(=O)OCC(=O)NCc3ccccc3OC)cc2C1=O,inactive
17,C=CCN1C(=NC(=O)COc2ccccc2)SC2CS(=O)(=O)CC21 (stereo not given),inactive
18,Cc1ccc(OCc2nc3ccccc3n2C)cc1,inactive
19,COc1ccc(-n2c(O)c(C=NCC(c3ccco3)N3CCCC3)c3ccccc3c2=O)cc1OC (stereo not given),9.28 µM (active)
20,COc1ccc2cc1Oc1ccc(cc1)C[C@H]1c3cc(c(OC)cc3CCN1C)Oc1c(O)c(OC)cc3c1[C@H](C2)N(C)CC3,2.94 µM (active)

row,SMILES,Potency
1,Cc1ccc(S(=O)(=O)N(Cc2cc3ccccc3[nH]c2=O)CC2CCCO2)cc1 (stereo not given),inactive
2,O=C(CN1CCCCC1)NC(=O)Nc1ccccc1F,inactive
3,COc1ccc2c(c1OC)C(=O)N(c1ccc(O)cc1)C2,inactive
4,S=C(NCc1ccc(Cl)cc1)NC12CC3CC(CC(C3)C1)C2,11.7 µM (active)
5,O=c1c2c(-c3ccccc3)ccnc2[nH]n1-c1ccccc1,inactive
6,Cc1cc(NC(=O)COC(=O)c2ccc(F)c(S(=O)(=O)N3CCOCC3)c2)no1,inactive
7,COc1cccc(NC(=O)N2C3CCCC2CC(NC(C)=O)C3)c1 (stereo not given),inactive
8,Cc1c(C(C)CCCO)oc(=O)c2c1Oc1c(C)c(C(C)C[C@@H](C)O)oc(=O)c1C2 (stereo not given in full),inactive
9,COc1ccc2[nH]c(=O)c(C3c4cc(OC)c(OC)cc4CCN3C(=O)c3ccco3)cc2c1 (stereo not given),13.1 µM (active)
10,C[C@H](NC(=O)C1CC(=O)N(c2ccc3c(c2)OCO3)C1)C(=O)NCc1ccco1 (stereo not given in full),inactive
11,COc1ccc(N(Cc2cc3cc(OC)ccc3[nH]c2=O)S(C)(=O)=O)cc1,inactive
12,O=C(O)CSc1c2c(nc3cc(C(=O)Nc4cccc(C(F)(F)F)c4)ccc13)CCCC2,inactive
13,COc1cccc(CN2CCN(Cc3ccc4cccc(F)c4n3)CC2CCO)c1 (stereo not given),inactive
14,C/C(=C\c1ccco1)C1Nc2cccc3cccc(c23)N1,inactive
15,CSc1nc2ccc(C)cc2c(=O)n1-c1cccnc1,inactive
16,Cc1cc(/C=N/NC(=O)c2cccnc2)c(C)n1CC(C)C,inactive
17,CC(C)c1ccc(S(=O)(=O)N2CCN(C(=O)c3ccc(N4CCCC4)c([N+](=O)[O-])c3)CC2)cc1,inactive
18,O=C(N/N=C/c1ccccn1)c1cccnc1,inactive
19,Cc1cc(C(=O)COc2ccccc2Cl)c(C)n1C1CC1,inactive
20,O=C(CSc1nnc(Nc2ccccc2F)s1)NC1CCCC1,inactive
